# High-throughput results deposited in PubChem BioAssay by National Center for Advancing Translational Sciences (NCATS).
# DT40 TDP1 CPT = DT40-hTDP1 cell growth loss with CPT; chicken DT40 Tdp1-/-;hTDP1 cells + 20 nM CPT, ATP luminescence, 48 h; Potency, µM (titrated, usually from 46.2 µM), without a hit: top-dose activity change, negative = growth inhibition, hits mostly inhibitors; 420,000 tested, 12% active; AID 686979; also: % is scaled to controls: 0 for no effect and ±100 for the full control effect; nearly all actives have a fitted effect of over 55% in size
#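 Chicken DT40 Tdp1-/- cells stably complemented with human TDP1 were seeded at 400 cells/well in medium containing 20 nM camptothecin, exposed to pin-transferred compounds, and grown at 37 °C for at least 48 hr. Viability was read as ATP luminescence.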
# ClpP mod = qHTS Assay for Activators of ClpP. ATP-dependent Clp protease proteolytic subunit (Bacillus subtilis (strain 168)), P80244. purified B. subtilis ClpP, FRET peptide cleavage, 20 min. Potency, µM (doses to about 57.5 µM), for the others: top-dose activity change, negative = active. 340,000 tested, 1.9% active; active = well fitted falling curve with a large enough effect; inconclusive = small, poorly fitted or top-dose-only effect; inactive = no such curve, though single readings can be large or run the other way; also: the source files actives as falling curves though it sought activators and does not explain the sign; nearly all actives have a fitted effect of over 65% in size
#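 Buffer: 100 mM Tris/HCl pH8, 100 mM KCl, 0.05% low protease BSA, 2.5% glycerol, 0.01% Tween-20. ClpP 10 microg/mL final; 20 min RT; delta FRET normalized to ADEP and DMSO controls.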
# TDP1 cell noCPT = qHTS for Inhibitors of human tyrosyl-DNA phosphodiesterase 1 (TDP1): qHTS in cells in absence of CPT. 420,000 tested, 15% active. Potency, µM (top dose mostly 46.2 µM), without a hit: at the top dose activity change, negative = growth inhibition, actives largely listed as inhibitors. DT40 Tdp1-/- hTDP1 cells, no CPT, ATP luminescence, 48 h. AID 686978, 2013; also: % is scaled to controls: 0 for no effect and ±100 for the full control effect; nearly all actives have a fitted effect of over 55% in size
#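 No-CPT arm: Tdp1-/-;hTDP1 DT40 cells (400/well) plus compounds, incubated ≥48 hr at 37 °C. Readout CellTiter-Glo luminescence.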
# TDP1 inh = TDP1 (human) enzyme inhibition; Q9NUW8; recombinant TDP1, AlphaScreen DNA substrate cleavage; Potency, µM (doses to about 130 µM), for the others: at the top dose activity change, negative = inhibition, most hits filed as inhibitors; 350,000 tested, 0.28% active; also: % is scaled to controls: 0 for no effect and ±100 for the full control effect; nearly all actives have a fitted effect of over 40% in size
# Target sequence (Q9NUW8 whole entry, looked up): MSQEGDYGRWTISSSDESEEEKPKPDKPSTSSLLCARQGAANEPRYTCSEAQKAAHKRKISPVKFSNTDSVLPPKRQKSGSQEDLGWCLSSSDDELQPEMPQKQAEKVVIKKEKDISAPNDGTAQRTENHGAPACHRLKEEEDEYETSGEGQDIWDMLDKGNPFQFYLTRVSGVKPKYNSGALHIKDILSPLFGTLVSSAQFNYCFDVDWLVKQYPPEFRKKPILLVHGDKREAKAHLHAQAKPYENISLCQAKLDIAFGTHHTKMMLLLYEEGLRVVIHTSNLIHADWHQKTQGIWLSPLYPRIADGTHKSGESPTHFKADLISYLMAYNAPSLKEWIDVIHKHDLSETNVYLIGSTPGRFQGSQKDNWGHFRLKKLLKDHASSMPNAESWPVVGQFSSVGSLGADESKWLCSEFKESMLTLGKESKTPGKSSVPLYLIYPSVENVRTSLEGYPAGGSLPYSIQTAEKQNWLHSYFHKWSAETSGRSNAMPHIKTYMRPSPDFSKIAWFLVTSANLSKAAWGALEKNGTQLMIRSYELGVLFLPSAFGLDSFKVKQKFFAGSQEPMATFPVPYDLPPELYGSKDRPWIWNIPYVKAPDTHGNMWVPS
#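 Enzyme-compound mixtures sat 15 min at room temperature, followed by a 5 min reaction with 15 nM final substrate and 10 min with AlphaScreen beads. Recombinant human Tdp1 was used at 1 nM final.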
# * = called active by the depositor; ? = inconclusive; nt = no result shown; [ ] = dose if it differs, or a comment. Compounds with a hit are over-represented: about 17% of the library has one in this group of screens. Unless noted, calls follow the shape of the dose curve; as a rule, active = well fitted curve in the direction sought with a large enough effect; inconclusive = small, poorly fitted or top-dose-only effect, or another doubt; inactive = no such curve, though single readings can be large; an effect the other way counts as inactive or inconclusive. Potency is read from the fitted curve at half-maximal effect.
SMILES,DT40 TDP1 CPT,ClpP mod,TDP1 cell noCPT,TDP1 inh
COc1ccc(OC)c(C2CC(=O)c3c([nH]c(C(=O)OC4CCC(C)CC4)c3C)C2)c1 (stereo not drawn),14.6µM*,-2.3%,8.2µM*,5.0%
CC(=O)O[C@H]1C2=C(C(=O)[C@H]3O[C@@H]31)[C@@H]1[C@@H]3[C@@H](C)OC=C4[C@H](O)[C@H]5O[C@@H]5C(=O)[C@]43C2O[C@H]1C,nt,nt,nt,3.7%[21 µM]
CC(C)C(=O)NCC(c1ccc2c(c1)OCO2)N1CCN(c2ccccc2F)CC1 (stereo not drawn),-2.8%,-2.4%,-6.7%,-1.1%
COc1ccc(-c2cc(C)no2)cc1S(=O)(=O)Nc1ccccc1,25.9µM*,0.3%,9.2µM*,4.3%
COc1ccc(Cc2c(C(C)(C)C)nc3c(C)cc(Br)cn23)c(C)c1,18.4µM*,-5.1%,23.1µM*,nt
Cc1c(NC(=O)c2ccccc2)cccc1[N+](=O)[O-],-0.6%,-0.6%,-8.7%,4.5%
COc1cccc(C(=O)Nc2ccc3c(c2)C(=O)c2ccccc2C3=O)c1,?,-0.3%,-15.7%,nt
CC(=O)C(C(C)=O)C(NC(=O)c1cccnc1)(C(F)(F)F)C(F)(F)F,7.31µM*,-5.0%,11.6µM*,4.1%
CC(C)n1c(SCC(=O)Nc2nc3ccccc3s2)nc2c1c(=O)n(C)c(=O)n2C,16.4µM*,-2.7%,20.6µM*,nt
Cc1cccc(-c2cc(C(=O)Nc3ccncc3)c3ccccc3n2)c1,?,-7.6%,?,5.9%
COc1cccc(C2c3c(ncn(-c4ccccc4C(C)(C)C)c3=N)Oc3ccc4ccccc4c32)c1 (stereo not drawn),nt,nt,nt,4.4%
CCc1ccc(NC(=O)CSC2=Nc3ccccc3C3=NC(CCC(=O)NCc4cccs4)C(=O)N23)cc1 (stereo not drawn),?,-8.7%,?,0.5%
O=C(Nc1ccc(F)c(F)c1)C1CCCN1S(=O)(=O)c1cccc2nsnc12 (stereo not drawn),?,0.5%,?,2.3%
CC(C)(C)OC(=O)NCCCCCNC(=O)c1[nH]cnc1C(=O)Nc1ccccc1,?,1.5%,14.6µM*,-0.2%
Cc1c(C(=O)Nc2ccc(F)cc2F)oc2ccc3c(c12)C(=O)CC(C)(C)O3,-28.4%,?,-9.6%,-2.6%
O=S(=O)(Nc1ccc(N2CCCCC2)cc1)c1ccc(F)c(F)c1,?,1.5%,14.6µM*,8.2%
O=C(O)Cc1cccc(-c2cc(CCCCCCc3ccc(O[C@H]4O[C@H](CO)[C@@H](O)[C@H](O)[C@@H]4O)c(-c4cccc(CC(=O)O)c4)c3)ccc2O[C@H]2O[C@H](CO)[C@@H](O)[C@H](O)[C@@H]2O)c1,1.8%,nt,8.7%,nt
COc1ccc(C2=NN(C(=O)c3cccs3)C(c3ccccc3O)C2)cc1 (stereo not drawn),?,4.1%,?,0.0%
Cc1onc(-c2ccccc2)c1-c1nnc(CN2CCN(S(=O)(=O)c3ccccc3)CC2)o1,14.6µM*,-2.2%,16.4µM*,0.6%
Cc1ccc(NC(=O)C(C)OC(=O)c2cc(=O)[nH]c3ccccc23)cc1S(=O)(=O)N1CCOCC1 (stereo not drawn),1.8%,5.2%,8.0%,nt
O=C1C=C(NC2=CC3OC(c4ccccc4)OCC3OC2=O)CCC1 (stereo not drawn),8.2µM*,1.1%,9.2µM*,-1.2%
O=C(N[C@@H]1CCC(=O)N(CC[C@H](Oc2ccccc2)c2ccccc2)CC1)OCc1ccccc1,14.6µM*,1.5%,?,nt
CC1=CCC2C(=O)N(c3ccc4ccccc4n3)C(=O)C2C1 (stereo not drawn),1.4%,-4.5%,-20.4%,5.6%
CCOC(=O)N1CCN(C(=O)c2ccc(CSc3ccc(Cl)cc3)cc2)CC1,?,nt,7.31µM*,-5.1%
O=C(CO)c1c[nH]c2ccccc12,-1.5%,-0.1%,5.9%,nt
SMILES,DT40 TDP1 CPT,ClpP mod,TDP1 cell noCPT,TDP1 inh
COc1ccc(CNCC(O)COc2ccc3[nH]c(=O)ccc3c2)cc1OC (stereo not drawn),9.9%,nt,-2.2%,nt
Cc1cc(O)cc2c1C1CCC3(C)C(O)CCC3C1C=C2 (stereo not drawn),?,nt,20.6µM*,nt
C/C=C1\COC(C(=O)NCc2cccc(OC)c2OC)(C(F)(F)F)C=C1C=C(C)C (stereo not drawn),nt,nt,nt,-0.3%
CCOC(=O)C1(CCOc2ccccc2)CCN(Cc2cc(OC)c(O)c(OC)c2)CC1,29.1µM*,-0.4%,?,nt
COC(=O)c1ccccc1NC(=O)c1cccc(NC(=O)c2ccc(Br)o2)c1C,2.91µM*,-4.6%,1.84µM*,2.3%
O=C(NCC1CCN(c2ccc(S(=O)(=O)N3CCOCC3)cc2)CC1)c1cccc(Cl)c1,?,-8.4%,11.6µM*,0.5%
